The results in this text go back to PubChem BioAssay AID1345085 (National Center for Advancing Translational Sciences (NCATS), 2018).

Records with an inconclusive call do not appear. A number with no mark means an inactive call. Activity calls are given as the source filed them. Calls follow the shape of the dose curve; as a rule, active = well fitted cell-killing curve with a large enough effect; inconclusive = small, poorly fitted or top-dose-only effect, or effect the other way; inactive = no such curve, though single readings can be large or run the other way.
% is scaled to controls: 0 for no effect and ±100 for the full control effect; potency is read from the fitted curve at half-maximal effect.

The test has as its system Jar. The experiment in a line: Confirmatory qHTS for gynecologic anti-cancer compounds from libraries of approved drugs and bioactive compounds. Also: nearly all actives have a fitted effect of over 55% in size. Conditions: gynecologic cancer cell panel viability, ATPlite luminescence, 48 h; series mostly up to 57.6 µM; activity change, negative = viability loss: at the top concentration. The procedure, abridged: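 IC50 values derive from an ATPlite ATP-content luminescence assay following 48 h treatment at 37 C. Each compound ran as an 11-concentration, threefold series (57.5 uM to 0.977 nM); HEK 293T served as control line for selectivity index.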
Background: In qHTS, concentration-response curves come from the screen itself.
Take `Nc1ccc(C(=O)Nc2cccc(-c3nc(N4CCOCC4)c4oc5ncccc5c4n3)c2)cn1`: the Potency was 5.44 µM (active).
Still for that read-out and setting: for `CC(Oc1cc(-n2cnc3ccc(CN4CCN(C)CC4)cc32)sc1C(N)=O)c1ccccc1C(F)(F)F` (configuration not stated) the value was 3.06 µM (active).
On to `NC(=O)c1cnc(-c2ccc(C3(N)CCC3)cc2)c(-c2ccccc2)c1`, for which the Potency was 27.3 µM (active).
Still for that read-out and setting: for `COc1ccc2c(c1OC)C(=O)O[C@@H]2[C@H]1c2c(cc3c(c2OC)OCO3)CCN1C` the value was 30.6 µM (active); for `Cc1ccc(C(=O)Nc2ccc(CN3CCN(C)CC3)c(C(F)(F)F)c2)cc1C#Cc1cnc2cccnn12`, 30.6 µM (active); for `CCCC(=O)O[C@]1(C(=O)CCl)[C@@H](C)C[C@H]2[C@@H]3CCC4=CC(=O)C=C[C@]4(C)[C@@]3(F)C(=O)C[C@@]21C`, 43.2 µM (active).
The same measure, in the same setting: for `CCC1C(=O)N(C)c2cnc(Nc3ccc(C(=O)NC4CCC(N5CCN(CC6CC6)CC5)CC4)cc3OC)nc2N1C(C)C` (configuration not stated) the value was 0.0611 µM (active); for `CCOc1ccc(Nc2nc(-c3c(C)nc4ccccn34)cs2)cc1`, 0.0243 µM (active).
Still for that read-out and setting: for `CC(C)Oc1ccc(C(=O)NC(CNC(=O)CN(C)C)Cc2ccc(-c3cn4cccc(C(C)O)c4n3)cc2)cc1Cl` (configuration not stated) the value was 0.172 µM (active).
Consider `Cn1cnc2c(F)c(Nc3ccc(Br)cc3F)c(C(=O)NOCCO)cc21`, for which the “activity change, negative = viability loss” value is 5.2%.
Take `CC[C@@]1(O)C(=O)OCc2c1cc1n(c2=O)Cc2c-1nc1ccccc1c2/C=N/OC(C)(C)C`: the Potency was 0.968 µM (active).
The same measure, in the same setting: for `Cc1cnc(Nc2cccc(CN3CCOCC3)c2)nc1Nc1cccc(S(=O)(=O)NC(C)(C)C)c1` the value was 21.7 µM (active).
